Results from PubChem BioAssay (EPA / NIEHS).
Active and inactive are the calls of the source. The calls were made as follows: active = hit-call score of the fitted dose curve at least 0.9, where 1 is the maximum; inactive = score below 0.9.

Experiment: ATG_M_06_CIS: Attagene CIS-FACTORIAL HepG2 Assay for M06 Transcription Factor (Internal Marker) (AID 2282950)
Conditions: HepG2 Attagene CIS-FACTORIAL M06 internal marker reporter; actives raise or lower the signal
Method: ATG_CIS is a cell-based, multiplexed-readout assay that uses HepG2, a human liver cell line, with measurements taken at 24 hours after chemical dosing in a 24-well plate.ATG_M_06_CIS is one of 52 assay component(s) measured or calculated from the ATG_CIS assay. It is designed to make measurements of mRNA induction, a form of inducible reporter, as detected with fluorescence intensity signals by Reverse transcription polymerase chain reaction (RT-PCR) and Capillary electrophoresis technology.Data from the assay component ATG_M_06_CIS was analyzed into 1 assay endpoint. This assay endpoint, ATG_M_06_CIS, was analyzed with bidirectional fitting relative to DMSO as the negative control and baseline of activity. Using a type of inducible reporter, measures of mRNA for gain or loss-of-signal activity can be used to understand the background control at the transcription factor-level as they relate to the gene . Furthermore, this assay endpoint can be referred to as a secondary readout, because this assay has produced multiple assay endpoints where this one serves a background control function. To generalize the intended target to other relatable targets, this assay endpoint is annotated to the background measurement intended target family, where the subfamily is internal marker.
Human liver HepG2 cells are transiently transfected with multiple reporter transcription units (MRTUs) in 6-well plates using FuGene 6 reagent (Roche; 3 ml FuGene/1 mg DNA). The MRTU constructs are regulated by a cis-regulating element (promoter). […] A major difference between the CIS and TRANS system is that in CIS activities of endogenous TFs are measured, whereas the TRANS assay evaluates changes in activities of exogenous, chimeric NR-Gal4 proteins. […] At the end of 24 hour incubation, total RNA was isolated using TriZol reagent (Invitrogen). The isolated RNA is then reverse-transcribed using oligo(dT) primer and Mo-MLV reverse transcriptase (Invitrogen) with DNAse I (Ambion) treatment for 30 min. The one-tenth of the produced cDNA was amplified by PCR using Taq DNA polymerase (Invitrogen) and two reporter sequence-specific primers. The PCR products were fluorescently labeled by primer extension with 6-arboxyfluorescein (6-FAM) 5'-labeled reporter sequence-specific primer (2 min at 95 C, 20 s at 68 C and 10 min at 72 C) and these products were digested with 5U of HpaI (New England Biolabs) for 2h at 37 C. The fragments were purified using Qiaquick PCR columns (Qiagen), analyzed on an ABI 3130xL genetic analyzer (Applied Biosystems) with peak positions identified by using a set of X-rhodamine (ROX)-labeled MapMarker1000 molecular weight standards (BioVentures). The raw capillary electrophoresis data was processed using Attagraph software (Attagene).

outcome, inactive:
Cc1occc(=O)c1OC(=O)C(C)C
CN(c1nccc(=O)[nH]1)C1CCN(c2nc3ccccc3n2Cc2ccc(F)cc2)CC1
[O-]n1ccccc1=S.[O-]n1ccccc1=S.[Zn+2]
OCC#CCO
C[C@@H]1CCN(C(=O)[C@H](CCCN=C(N)N)NS(=O)(=O)c2cccc3c2NC[C@H](C)C3)[C@@H](C(=O)O)C1
O=C1CCCC=CCCCCCCCCCC1
CCCCCCCC/C=C\CCCCCCCC(=O)OCC
CCOC(=O)[C@@H](C)Oc1ccc(Oc2nc3ccc(Cl)cc3o2)cc1
CCCCCCCC(=O)OCCCCCC
O=C(O)CCCCCCCCCCCC(=O)O
CC(C=O)Cc1ccc(C(C)(C)C)cc1 (stereo not given)
CC(C)CCCCCCc1ccc(OCCOCCO)cc1
CCCCCC(=O)CC
CCCCCC(C=O)=Cc1ccccc1
CCCCOCC
CCCCCCC(C)(C)S
CCCOCCO
CC=Cc1ccc(OCC)c(O)c1
CCCC(=O)c1ccccc1
C=C(CC(=O)O)C(=O)O
OC[C@H]1O[C@@H]2O[C@H]3[C@H](O)[C@@H](O)[C@@H](O[C@H]4[C@H](O)[C@@H](O)[C@@H](O[C@H]5[C@H](O)[C@@H](O)[C@@H](O[C@H]6[C@H](O)[C@@H](O)[C@@H](O[C@H]7[C@H](O)[C@@H](O)[C@@H](O[C@H]8[C@H](O)[C@@H](O)[C@@H](O[C@H]9[C@H](O)[C@@H](O)[C@@H](O[C@H]1[C@H](O)[C@H]2O)O[C@@H]9CO)O[C@@H]8CO)O[C@@H]7CO)O[C@@H]6CO)O[C@@H]5CO)O[C@@H]4CO)O[C@@H]3CO
COC(=O)C=C(C)CCC=C(C)C
C=Cc1ccc(C)cc1
C=CC(C)C#N (stereo not given)
CC1C2CC(CC2C2CCCC(O)C2)C1(C)C (stereo not given)
Nc1ccc(N)c2c1C(=O)c1ccccc1C2=O
CCCCC(CC)COC(=O)c1ccc(O)cc1 (stereo not given)
Nc1ccc2cc(S(=O)(=O)O)cc(O)c2c1N=Nc1ccccc1C(F)(F)F
CCN(CC)C(=O)N(CC)CC
COC(CC(C)CCCC(C)(C)O)OC (stereo not given)
C[N+](C)(C)CCCCCC[N+](C)(C)C
CC(=O)CC(=O)Nc1ccc(C)cc1C
CCCCCCC(=O)c1ccccc1
C#CC(C)(O)CC(C)C (stereo not given)
CCCCN(CCCC)C(=O)N(CCCC)CCCC
Cc1ccc(S(N)(=O)=O)cc1
CCCCC1CCC(O)CC1 (stereo not given)
O=c1[nH]c(=O)c2cn[nH]c2[nH]1
CC(C)(C)OC(=O)c1ccc(O)cc1
CC[N+](C)(CC)CC
